Screening results as filed in PubChem.
Methyltransferases: Primary Screen for Target Class Profiling of Small Molecule Inhibitors of Methyltransferases; purified enzyme, MTase-Glo SAH luminescence; hits give low values; actives 3.9% (n = 25,000); calls only at 40 µM; call rule not given here
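Each enzyme was reacted with SAM and its substrate, with compounds tested once at 40 uM; SAH formed was read by MTase-Glo luminescence.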
Of the large screens only hits and unclear results are named; the others gave an inactive call. Only a selection was taken, and hits are over-represented in it overall.

COC(=O)c1ccc(COc2ccc3c(-c4ccccc4)cc(=O)oc3c2C)o1	none
O=c1c2ccccc2n2c(=O)n(Cc3ccccc3Cl)nc2n1CCc1ccccc1	none
OC[C@H]1O[C@@H](Oc2ccc(O)c3cccc(O)c23)[C@H](O)[C@@H](O)[C@@H]1O	Methyltransferases active
Cc1cc2c(cc3n2CC(C)(C(=O)NC2CCCCCC2)N(Cc2ccccc2Cl)C3=O)o1 (configuration not stated)	none
O=C(Nc1cccc(F)c1)N1CCn2cccc2C1Cc1ccccc1 (configuration not stated)	none
COc1ccc(O[C@@H]2O[C@H](CO)[C@@H](O)[C@H](O)[C@H]2O)cc1OC	none
Cc1ccc(C(=O)N(Cc2ccccc2)S(=O)(=O)c2ccc3c(c2)n(C)c(=O)n3C)cc1	none
CCOc1ccc(CN2C(=O)c3cc(C(=O)OC)nn3CC2(C)C(=O)NC2CCC(C)CC2)cc1 (configuration not stated)	none
COc1ccc(OC)c(CCNC(=O)Cn2ccc3cc(S(=O)(=O)N4CCCC4)ccc32)c1	none
COc1ccc(OC)c(CCNC(=O)CCc2nnc3n(Cc4ccccc4Cl)c(=O)c4ccccc4n23)c1	none
CCCC1c2ccc(C)n2CCN1C(=O)Nc1cccc(Cl)c1C (configuration not stated)	none
CC1(C(=O)NC2CCCCCC2)Cn2c(cc3ccccc32)C(=O)N1Cc1ccco1 (configuration not stated)	none
CC(C)n1c(=O)c2ccc(C(=O)NC3CCCC3)cc2n2c(=O)n(CC(=O)N(C)c3ccccc3)nc12	none
COc1ccc(CCN(C)CCCOc2nsc(-c3ccccc3)n2)cc1OC	Methyltransferases active
CCCCNC(=O)Cn1ccc2cc(S(=O)(=O)N3CCCCC3)ccc21	none
COc1cccc2c1OCC(NS(=O)(=O)c1ccc(Cl)cc1)C2 (configuration not stated)	none
Cc1ccsc1CCNC(=O)Cn1c(=O)oc2cc(S(=O)(=O)N3CCCC3)ccc21	Methyltransferases active
Cc1ccc(Cc2nc(CCNS(=O)(=O)c3cc(C)c(C)cc3C)n[nH]2)cc1	none
COc1cc(C(CO)C(OC2OC(CO)C(O)C(O)C2O)c2ccc(O)c(OC)c2)ccc1O (configuration not stated)	none
Cc1ccc(C)c(NC(=O)Cn2c(=O)c3ccc(Cl)cc3n3nncc23)c1	none
CCOC(=O)c1cc2n(n1)CC(C)(C(=O)NCc1ccccc1)N(c1ccc(C)c(C)c1)C2=O (configuration not stated)	none
COc1ccc(CNC(=O)Cn2nc3n(CCCOC(C)C)c(=O)c4ccccc4n3c2=O)cc1	none
CCCN1C(=O)c2c(C(=O)NCc3cc(OC)ccc3OC)ncn2CC1(C)C(=O)NCc1ccc(F)cc1 (configuration not stated)	none
CC1(C(=O)NC2CCCCC2)Cn2c(cc3ccccc32)C(=O)N1Cc1ccc(Cl)cc1 (configuration not stated)	none
NC[C@H](O)c1ccc(O)c(O)c1	Methyltransferases active
O=C(c1ccnc(-c2ccncc2)c1)N1CCCC1	none
CC(C)CCNC(=O)C1(C)Cn2nc(C(=O)NCCN3CCCC3)cc2C(=O)N1C (configuration not stated)	none
CC(C)n1nc(CNC(=O)c2ccc(F)c(F)c2)c2ccccc21	none
Cc1cccc(N2CCN(C(=O)c3ccc4c(=O)[nH]c5c(C(=O)NC6CCCC6)sc(=S)n5c4c3)CC2)c1C	none
Cc1cc2c(cc3n2CC(C)(C(=O)NC2CCCCCCC2)N(C2CCCC2)C3=O)o1 (configuration not stated)	none
OC[C@@]1(O)CO[C@H](OC[C@H]2O[C@@H](OCCc3ccccc3)[C@H](O)[C@@H](O)[C@@H]2O)[C@@H]1O	none
CC1(C(=O)NC2CCCCCC2)Cn2c(cc3occc32)C(=O)N1c1cccc(Cl)c1 (configuration not stated)	none
NC(=O)c1cccc2[nH]c(-c3ccc([C@H]4CCCN4)cc3F)nc12	Methyltransferases active
COc1ccc(-c2cc3n(n2)CC(C)(C(=O)NCc2ccccc2OC)N(c2ccc(OC)cc2)C3=O)cc1 (configuration not stated)	none
O=C(Cn1c(=O)oc2cc(S(=O)(=O)N3CCCC3)ccc21)NCCC1=CCCCC1	none
CC1=C2C3OC(=O)C(C)C3(O)CCC2(C)CCC1 (configuration not stated)	none
OCCc1ccc(O[C@@H]2O[C@H](CO)[C@@H](O)[C@H](O)[C@H]2O)c(O)c1	none
C=C1C(=O)OC2C(OC(=O)C=C(C)C)C(C)=C3C(=O)C=C(C)C3C(O)C12 (configuration not stated)	Methyltransferases active
CN1CCN(C(=O)c2ccc3cc(CCNc4ncnc5ccc(C#N)cc45)ccc3c2)CC1	Methyltransferases active
CC(C)Oc1ccc(CNC(=O)c2ncn3c2C(=O)N(C2CC2)C(C)(C(=O)NCc2ccccc2)C3)cc1 (configuration not stated)	none
C=C(C(=O)O)C1CC2=C(C)C(=O)CC2C(C)CC1O (configuration not stated)	none
COc1ccc(CN2C(=O)c3cc(-c4ccccc4)nn3CC2(C)C(=O)NCc2ccccc2OC)cc1 (configuration not stated)	none
CCc1cccc(NC(=O)Cn2c(=O)oc3cc(S(=O)(=O)N4CCCCC4)ccc32)c1	none
Cc1ccccc1NC(=O)Cn1nc2n(CC(C)C)c(=O)c3ccc(C(=O)NCC(C)C)cc3n2c1=O	none
Cc1cc2c(cc3n2CC(C)(C(=O)NC2CCCCCCC2)N(CCCN2CCCCC2)C3=O)o1 (configuration not stated)	none
CCC(C)NC(=O)c1ccc2c(=O)n(C)c3nnc(SCC(=O)c4ccc(F)cc4)n3c2c1 (configuration not stated)	none
O=C(CCc1nnc2n(Cc3ccc(Cl)cc3)c(=O)c3ccccc3n12)N1CCC(N2CCCCC2)CC1	Methyltransferases active
Cc1ccc(C)c(N2CCN(C(=O)CCc3nnc4n(CCCOC(C)C)c(=O)c5ccccc5n34)CC2)c1	none
CCOc1cc(CNC(=O)c2cc3n(n2)CC(C)(C(=O)NCc2ccc(C)cc2)N(C)C3=O)ccc1OC (configuration not stated)	none
CC1CCN(S(=O)(=O)c2ccc3c(ccn3CC(=O)NCc3ccco3)c2)CC1	none
CC1(C)CC[C@]2(C(=O)O[C@@H]3O[C@H](CO)[C@@H](O)[C@H](O)[C@H]3O)CC[C@]3(C)C(=CCC4[C@@]5(C)CC[C@H](O[C@@H]6O[C@H](C(=O)O)[C@@H](O)[C@H](O)[C@H]6O)C(C)(C)C5CC[C@]43C)C2C1 (some centres not stated)	none
CCc1nc2c(=O)n(CC(=O)N3CCN(c4cccc(C)c4C)CC3)nc(C)c2s1	none
O=[N+]([O-])c1cccc2c(Br)[nH]nc12	Methyltransferases active
Cc1ccc(C(=O)Cn2nc3n(Cc4ccccc4)c(=O)c4ccc(C(=O)NC(C)C)cc4n3c2=O)cc1	none
CCCSCCCN1C(=O)c2cc3occc3n2CC1(C)C(=O)NC1CCCCC1C (configuration not stated)	none
CCc1cccc(C)c1NS(=O)(=O)c1ccc2c(c1)n(C)c(=O)n2C	none
C[C@](Cc1ccc(O)c(O)c1)(NN)C(=O)O	Methyltransferases active
Cc1ccccc1Cn1nc2n(CC(C)C)c(=O)c3ccc(C(=O)NC4CCCC4)cc3n2c1=O	none
CC(C)OCCCn1c(=O)c2ccccc2n2c(-c3ccc(O)cc3)nnc12	none
CC(C)n1c(=O)c2ccc(C(=O)NC3CCCCC3)cc2n2c(=O)n(Cc3ccccc3)nc12	none
